Source: PubChem BioAssay (Tox21)
Results filed as inconclusive are left out. Active and inactive are the calls of the source. Unless noted, calls follow the shape of the dose curve; as a rule, active = well fitted curve in the direction sought with a large enough effect in the repeat runs; inconclusive = weak or mixed curves; inactive = no such curve, though single readings can be large; an effect the other way counts as inactive or inconclusive.

Assays:
[1] = molecular target: Luciferin 4-monooxygenase (Photinus pyralis) (UniProt P08659); test: qHTS assay to identify small molecule inhibitors of firefly luciferase (AID 1224835); also: nearly all actives have a fitted effect of over 25% in size
Procedure, shortened: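 Biochemical qHTS: compounds run as interplate titrations against purified firefly enzyme, with D-luciferin and ATP each at its KM concentration. Light output recorded by CCD imaging.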

[2] = qHTS assay to identify small molecule agonists of the constitutive androstane receptor (CAR) signaling pathway - cell viability counter screen (AID 1224836); also: nearly all actives have a fitted effect of over 45% in size
Procedure, shortened: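 Compound titrations (15 concentrations) went onto HepG2-CYP2B6-hCAR cells 4 h after seeding, alongside PK11195 at a final 0.75 uM; a 23 h, 37 C/5% CO2 incubation preceded CellTiter-Fluor viability measurement.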

[3] = qHTS assay to identify small molecule antagonists of the constitutive androstane receptor (CAR) signaling pathway - cell viability counter screen (AID 1224837); also: nearly all actives have a fitted effect of over 45% in size
Procedure, shortened: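 HepG2 cells stably expressing hCAR and a CYP2B6-2.2kb reporter were plated and pre-incubated 4 hr at 37 C/5% CO2, then given compounds at 15 concentrations plus 50 nM CITCO (final). After 23 hr, viability was read by CellTiter-Fluor fluorescence.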

[4] = molecular target: Nuclear receptor subfamily 1 group I member 3 (Homo sapiens) (UniProt Q14994); test: qHTS assay to identify small molecule antagonists of the constitutive androstane receptor (CAR) signaling pathway (AID 1224838); also: nearly all actives have a fitted effect of over 40% in size
Procedure, shortened: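 HepG2 cells stably co-transfected with hCAR and a CYP2B6-2.2kb luciferase reporter were seeded 4 h before compound addition at 15 concentrations. Cells were stimulated with 50 nM CITCO (final) for 24 h at 37 C; luciferase luminescence was then read.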

[5] = molecular target: Nuclear receptor subfamily 1 group I member 3 (Homo sapiens) (UniProt Q14994); test: qHTS assay to identify small molecule agonists of the constitutive androstane receptor (CAR) signaling pathway (AID 1224839);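 also: HepG2 cells stably carrying human CAR and a CYP2B6 luciferase reporter; nearly all actives have a fitted effect of over 15% in size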
Procedure, shortened: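 In this screen, CAR-driven CYP2B6 promoter activity is measured by luminescence in HepG2-CYP2B6-hCAR cells after 24 h with test compounds and 0.75 uM PK11195 (final concentration).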

[6] = qHTS assay to identify small molecule antagonists of the estrogen related receptor signaling pathway with the pleiotropic PPARgamma coactivator (PGC) from Tox21 10K library - cell viability counter screen (AID 1224840; active = well fitted cell-killing curve with a large enough effect in the repeat runs, not every such curve was filed as active; also: nearly all actives have a fitted effect of over 40% in size)
Procedure, shortened: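 PGC/ERR cells were seeded at 2,000 cells/well and left 6 hours at 37 C/5% CO2 before pin-tool addition of compounds in DMSO. After 17.5 hours at 37 C, CellTiter-Fluor was added and fluorescence read 30 minutes later.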

[7] = qHTS assay to identify small molecule agonists of the hypoxia (HIF-1) signaling pathway - cell viability counter screen (AID 1224844; calls by dose curve; also: nearly all actives have a fitted effect of over 50% in size)
Procedure, shortened: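 HRE-bla ME-180 cells in medium with 0.5% dialyzed FBS were preincubated 5 hrs at 37C, exposed to compounds for 17 hrs, then viability was read as CellTiter-Glo luminescence after 30 min at room temperature, in the reporter wells.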

[8] = qHTS assay to identify small molecule agonists of H2AX (AID 1224845; active = well fitted activation curve with a large enough effect in the signal ratio in the repeat runs, not every such curve was filed as active; the % refers to the signal ratio)
Procedure, shortened: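 Wild-type CHO-K1 cells, plated overnight, exposed 3hr at 37C to 15 concentrations (0.76% DMSO final). Lysed, then HTRF anti-pH2AX (S139) cryptate and anti-H2AX-d2 antibodies, 24 hr room temperature; 665/620 nm emission read.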

[9] = qHTS assay to identify small molecule agonists of the hypoxia (HIF-1) signaling pathway (AID 1224846; active = well fitted activation curve with a large enough effect in the signal ratio in the repeat runs, not every such curve was filed as active; the % refers to the signal ratio)
Procedure, shortened: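 HRE-bla ME-180 cells (beta-lactamase reporter under hypoxia response element) were plated at 2,000 cells/well in medium with 0.5% dialyzed FBS, rested 5 hrs, then given compounds in DMSO for 17 hrs at 37C, 5% CO2. Reporter induction was read with CCF4-AM FRET substrate.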

[10] = qHTS assay to identify small molecule agonists of H2AX - cell viability counter screen (AID 1224847; calls by dose curve; also: top concentration of the series differs between compounds; nearly all actives have a fitted effect of over 30% in size)
Procedure, shortened: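 Read-out: CellTiter-Glo luminescence, 30 min RT. Cells: wild-type CHO-K1, 1000/well, 10% FBS, plated overnight at 37C. Treatment: 15 concentrations, 3 hr, 37C, 0.76% DMSO.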

[11] = qHTS RealTime-Glo MT Cell Viability Assay in HepG2 cells - 24 hour (AID 1224867); also: nearly all actives have a fitted effect of over 50% in size
Procedure, shortened: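 Luminescence read-out: viable HepG2 cells reduce a prosubstrate to a NanoLuc substrate, giving a signal proportional to live cell number. Reads taken at 0, 8, 16, 24, 32 and 40 h of compound exposure at 37 C.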

[12] = qHTS RealTime-Glo MT Cell Viability Assay in HEK293 cells - 32 hour (AID 1224868); also: top concentration of the series differs between compounds; nearly all actives have a fitted effect of over 50% in size
Procedure, shortened: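 Nonlytic real-time viability readout: viable cells convert prosubstrate to NanoLuc substrate, giving luminescence proportional to live cell number. HEK293, 600 cells/well, compound added after 5 h, continuous culture at 37 C.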

[13] = A CellTox Green Cytotoxicity Assay to monitor cytotoxicity in HEK293 cells - 0 hour (AID 1224869); also: nearly all actives have a fitted effect of over 50% in size
Procedure, shortened: (§1)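 HEK293 cells premixed with CellTox Green dye were seeded at 600 cells/well and left 5 h at 37 C/5% CO2 before pin transfer of 23 nL compound in DMSO. Fluorescence from dye bound to dead-cell DNA was read during 40 h treatment.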

[14] = qHTS RealTime-Glo MT Cell Viability Assay in HepG2 cells - 40 hour (AID 1224870); also: nearly all actives have a fitted effect of over 50% in size
Procedure, shortened: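 HepG2 cells (600/well) mixed with RealTime-Glo MT reagent, settled 5 h at 37 C/5% CO2 before compound addition. Nonlytic NanoLuc luminescence from viable-cell prosubstrate reduction read repeatedly during 40 h treatment at 37 C.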

[15] = A CellTox Green Cytotoxicity Assay to monitor cytotoxicity in HEK293 cells - 40 hour (AID 1224871); also: nearly all actives have a fitted effect of over 45% in size
Procedure, shortened: as §1

[16] = qHTS assay to identify small molecule antagonists of the estrogen related receptor signaling pathway with the pleiotropic PPARgamma coactivator (PGC) from Tox21 10K library (AID 1224841; call rule not given here)
Procedure, shortened: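 PGC/ERR reporter cells were seeded at 2,000 cells/well and held 6 hours at 37 C/5% CO2 before pin-tool addition of compounds in DMSO. After 18 hours at 37 C, One-Glo was added and luminescence read after 30 minutes at room temperature.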

[17] = qHTS assay to identify small molecule agonists of the estrogen related receptor signaling pathway with the pleiotropic PPARgamma coactivator (PGC) from Tox21 10K library (AID 1224842); also: nearly all actives have a fitted effect of over 15% in size
Procedure, shortened: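 PGC/ERR reporter cell line, 2,000 cells per well, incubated 6 h at 37 C before 23 nL compound in DMSO was added. After 18 h at 37 C, One-Glo luminescence read following 30 min at room temperature.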

[18] = molecular target: Thyrotropin receptor (Homo sapiens) (UniProt P16473); test: qHTS assay to identify small molecule agonists of the thyroid stimulating hormone receptor (TSHR) signaling pathway (AID 1224843; calls by dose curve; also: nearly all actives have a fitted effect of over 45% in size)
Procedure, shortened: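 TSHR-HEK293 cells in agonist mode, 30 min room-temperature step, then cAMP measured by competitive HTRF (cAMP-d2 with anti-cAMP cryptate) after 1 h at room temperature. Tested at 15 concentrations in triplicate.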

[19] = qHTS assay to identify small molecule antagonists of the estrogen related receptor (ERR) signaling pathway from Tox21 library (AID 1224848); also: nearly all actives have a fitted effect of over 50% in size
Procedure, shortened: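 ERR reporter cell line (from NTP) seeded 2,000 cells/well, rested 6 h at 37 C/5% CO2, then pin-dosed with compounds in DMSO. After 18 h at 37 C, ONE-Glo added; luminescence read after 30 min at room temperature.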

[20] = qHTS assay to identify small molecule agonists of the estrogen related receptor (ERR) signaling pathway from Tox21 library (AID 1224849; calls by dose curve; also: nearly all actives have a fitted effect of over 15% in size); details: ERR reporter cell line, ONE-Glo luciferase, 18 h; at 92.4 µM (top of the series) unless noted
Procedure, shortened: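 ERR reporter cell line (NTP) seeded, rested 6 h at 37 C/5% CO2, then pinned with Tox21 compounds in DMSO. After 18 h at 37 C, ONE-Glo luciferase luminescence was read following 30 min at room temperature.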
% is scaled to controls: 0 for no effect and ±100 for the full control effect.

Chain of Nuclear receptor subfamily 1 group I member 3 (Homo sapiens) (Q14994 whole entry, looked up): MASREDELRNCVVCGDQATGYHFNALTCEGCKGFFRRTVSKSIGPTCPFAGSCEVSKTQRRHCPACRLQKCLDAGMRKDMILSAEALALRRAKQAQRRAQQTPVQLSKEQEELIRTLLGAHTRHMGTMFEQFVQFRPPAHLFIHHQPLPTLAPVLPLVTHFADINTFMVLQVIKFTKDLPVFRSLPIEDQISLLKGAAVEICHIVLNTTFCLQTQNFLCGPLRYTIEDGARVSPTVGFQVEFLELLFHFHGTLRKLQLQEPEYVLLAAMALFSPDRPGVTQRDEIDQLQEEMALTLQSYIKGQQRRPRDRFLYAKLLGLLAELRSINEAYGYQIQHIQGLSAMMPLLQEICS
Chain of Thyrotropin receptor (Homo sapiens) (P16473 whole entry, looked up): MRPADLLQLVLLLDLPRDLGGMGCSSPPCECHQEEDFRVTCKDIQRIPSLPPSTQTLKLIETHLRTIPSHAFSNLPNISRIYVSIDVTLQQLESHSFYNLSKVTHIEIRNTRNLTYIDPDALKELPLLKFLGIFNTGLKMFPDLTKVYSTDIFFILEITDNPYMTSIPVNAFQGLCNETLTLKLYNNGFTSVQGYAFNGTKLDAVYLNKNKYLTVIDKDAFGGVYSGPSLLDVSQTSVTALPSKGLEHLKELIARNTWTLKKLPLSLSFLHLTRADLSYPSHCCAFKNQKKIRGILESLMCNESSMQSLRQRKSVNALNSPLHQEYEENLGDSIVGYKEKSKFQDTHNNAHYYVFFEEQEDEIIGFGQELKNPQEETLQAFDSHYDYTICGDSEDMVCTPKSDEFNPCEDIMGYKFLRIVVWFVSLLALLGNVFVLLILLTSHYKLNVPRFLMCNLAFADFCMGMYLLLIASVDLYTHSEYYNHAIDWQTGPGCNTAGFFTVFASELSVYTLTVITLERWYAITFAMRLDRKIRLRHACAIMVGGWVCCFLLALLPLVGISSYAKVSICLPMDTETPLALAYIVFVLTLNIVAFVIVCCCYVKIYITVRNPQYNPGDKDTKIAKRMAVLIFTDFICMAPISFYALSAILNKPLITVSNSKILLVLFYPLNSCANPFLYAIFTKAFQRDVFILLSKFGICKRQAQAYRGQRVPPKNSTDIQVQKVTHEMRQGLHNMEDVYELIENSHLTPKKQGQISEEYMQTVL
Chain of Luciferin 4-monooxygenase (Photinus pyralis) (P08659 whole entry, looked up): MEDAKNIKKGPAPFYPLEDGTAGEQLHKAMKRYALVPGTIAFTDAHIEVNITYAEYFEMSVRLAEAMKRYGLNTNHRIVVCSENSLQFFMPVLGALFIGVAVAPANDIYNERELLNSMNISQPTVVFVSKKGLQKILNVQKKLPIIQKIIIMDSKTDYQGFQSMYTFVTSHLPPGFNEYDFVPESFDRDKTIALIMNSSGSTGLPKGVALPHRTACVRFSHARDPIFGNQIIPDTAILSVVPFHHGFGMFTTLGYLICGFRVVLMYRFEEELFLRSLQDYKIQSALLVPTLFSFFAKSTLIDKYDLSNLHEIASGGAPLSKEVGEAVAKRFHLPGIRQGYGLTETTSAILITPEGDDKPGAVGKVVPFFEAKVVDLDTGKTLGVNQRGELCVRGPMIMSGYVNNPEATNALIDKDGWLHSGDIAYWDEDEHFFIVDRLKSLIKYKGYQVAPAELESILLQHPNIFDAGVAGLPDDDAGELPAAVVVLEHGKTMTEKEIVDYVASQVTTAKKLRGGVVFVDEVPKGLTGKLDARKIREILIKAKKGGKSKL

N#CC(Cl)(Cl)Cl
inactive: Potency [1] | Potency [2] | Potency [3] | Potency [4] | Potency [5] | Potency [6] | Potency [7] | Potency [8] | outcome [9] | Potency [10] | Potency [11] | Potency [12] | Potency [13] | Potency [14] | Potency [15]

COc1cc(OC)nc(Oc2cccc(Oc3nc(OC)cc(OC)n3)c2C(=O)O)n1
inactive: Potency [1] | Potency [2] | Potency [3] | Potency [4] | Potency [5] | Potency [6] | Potency [7] | Potency [8] | outcome [9] | Potency [11] | Potency [13] | Potency [14] | Potency [15]

O=C1OC(CCN2CCCCC2)OC1(c1ccccc1)c1ccccc1 (stereo unspecified)
inactive: Potency [1] | Potency [2] | Potency [3] | Potency [4] | Potency [5] | Potency [6] | Potency [7] | outcome [9] | Potency [10] | Potency [11] | Potency [12] | Potency [13] | Potency [14] | Potency [15]

N#CCBr
inactive: Potency [1] | Potency [2] | Potency [3] | Potency [4] | Potency [6] | Potency [16] | outcome [17] | Potency [18] | Potency [7] | Potency [8] | outcome [9] | Potency [10] | Potency [19] | activity change, positive = activation [20] 0.914% | Potency [11] | Potency [13] | Potency [14] | Potency [15]

Fc1cc(Br)ccc1CBr
inactive: Potency [1] | Potency [2] | Potency [3] | Potency [4] | Potency [5] | Potency [6] | Potency [7] | Potency [8] | outcome [9] | Potency [10] | Potency [11] | Potency [12] | Potency [13] | Potency [14] | Potency [15]

CC(=O)CC(c1ccc(Cl)cc1)c1c(O)c2ccccc2oc1=O (stereo unspecified)
inactive: Potency [1] | Potency [2] | Potency [3] | Potency [4] | Potency [5] | Potency [6] | Potency [18] | Potency [7] | outcome [9] | Potency [11] | Potency [12] | Potency [13] | Potency [14] | Potency [15]

O=S(=O)(O)C(F)(F)C(F)(F)C(F)(F)C(F)(F)C(F)(F)C(F)(F)F
inactive: Potency [1] | Potency [2] | Potency [3] | Potency [4] | Potency [5] | Potency [6] | Potency [18] | Potency [7] | Potency [8] | outcome [9] | Potency [11] | Potency [12] | Potency [13] | Potency [14] | Potency [15]

Cc1ccccc1CO[C@@H]1C[C@@]2(C(C)C)CC[C@]1(C)O2
inactive: Potency [1] | Potency [2] | Potency [3] | Potency [4] | Potency [5] | Potency [6] | Potency [7] | outcome [9] | Potency [11] | Potency [12] | Potency [13] | Potency [14]

Cc1cnc[nH]1
inactive: Potency [1] | Potency [2] | Potency [3] | Potency [4] | Potency [5] | Potency [6] | Potency [7] | Potency [8] | outcome [9] | Potency [10] | Potency [11] | Potency [12] | Potency [13] | Potency [14] | Potency [15]
